Bioassay records (PubChem BioAssay)
RORgamma inh = ROR gamma (mouse) transcription inhibition; P51450; Drosophila S2 Gal4-RORgamma UAS-luciferase reporter, 20 h; Potency, µM (doses to about 53.6 µM), without a hit: at the highest dose activity change, negative = inhibition, usual class: inhibitors; hit rate 5.4% among 310,000; AID 2551; further: nearly all actives have a fitted effect of over 60% in size
Target sequence (P51450 whole entry, looked up, the tested form may be a part): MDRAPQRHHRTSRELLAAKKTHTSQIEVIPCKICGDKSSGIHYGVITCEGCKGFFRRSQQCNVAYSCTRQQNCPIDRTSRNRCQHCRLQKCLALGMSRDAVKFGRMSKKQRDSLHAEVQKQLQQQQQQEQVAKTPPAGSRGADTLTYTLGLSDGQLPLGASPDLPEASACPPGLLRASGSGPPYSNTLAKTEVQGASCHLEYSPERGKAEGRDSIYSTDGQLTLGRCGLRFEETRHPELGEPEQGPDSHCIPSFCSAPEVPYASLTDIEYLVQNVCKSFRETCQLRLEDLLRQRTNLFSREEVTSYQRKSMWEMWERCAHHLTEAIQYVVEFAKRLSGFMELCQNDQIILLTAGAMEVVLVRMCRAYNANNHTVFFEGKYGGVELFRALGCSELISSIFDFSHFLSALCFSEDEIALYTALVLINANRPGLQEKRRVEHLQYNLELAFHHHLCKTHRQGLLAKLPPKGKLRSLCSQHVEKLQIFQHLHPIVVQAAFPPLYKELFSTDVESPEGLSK
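Read-out: Photinus luciferase luminescence; inhibitors lower reporter signal. Insect Schneider cells with Gal4-ROR gamma fusion under metallothionein promoter, UAS reporter; 700 uM final copper sulfate induction, 20 hr, ambient temperature.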
VP16 counter = counter-screen for ROR gamma inhibitors: Gal4-VP16 reporter. Drosophila S2 Gal4-VP16 UAS-luciferase, luminescence, 20 h. Potency, µM (top dose mostly 53.6 µM), without a hit: at the highest dose activity, negative = inhibition, usual class: inhibitors. hit rate 3.5% among 310,000. AID 2546;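 further: Gal4-VP16 expression switched on by copper sulfate through the metallothionein promoter; nearly all actives have a fitted effect of over 50% in size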
Tau fluor counter = counter-screen for tau fibril formation inhibitors; hit rate 0.93% among 280,000; AID 1463; tau K18 P301L Alexa594 fluorescence, heparin fibrillization; Potency, µM (doses to about 57.7 µM), without a hit: top-dose activity change, negative = decrease; further: nearly all actives have a fitted effect of over 55% in size
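Human K18 P301L tau (15 uM unlabeled plus 0.24 uM Alexa 594-labeled, final) in 100 mM sodium acetate pH 7 was mixed with compound and 20 uM heparin and incubated 6 hr at 37 C.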
Tau fibril FP = blocks human tau fibril formation measured by polarization; K18 P301L tau heparin fibrillization, Alexa594 FP, 6 h; Potency, µM (titrated, usually from 57.7 µM), without a hit: top-dose activity, negative = inhibition, usual class: inhibitors; hit rate 0.39% among 280,000; further: nearly all actives have a fitted effect of over 55% in size
Target sequence (P10636 561-689 P618L limits assumed): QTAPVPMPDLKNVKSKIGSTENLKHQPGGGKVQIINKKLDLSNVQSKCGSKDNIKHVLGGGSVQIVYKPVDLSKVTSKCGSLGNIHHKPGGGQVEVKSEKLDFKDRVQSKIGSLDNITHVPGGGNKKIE
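Quantitative HTS format: compounds meet 15 uM recombinant K18 P301L tau and Alexa 594-tau tracer in 100 mM sodium acetate pH 7; 20 uM heparin triggers fibrillization at 37 C over 6 hr; FP gives the signal.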
Tau fibril ThT = tau fibrillization inhibition (ThT binding) | P10636 | recombinant tau K18 P301L (four-repeat tau fragment), heparin-induced fibrillization, ThT fluorescence | Potency, µM (series often up to 57.4 µM), without a hit: top-dose activity, negative = inhibition, actives largely listed as inhibitors | hit rate 2.1% among 270,000 | AID 1460; further: nearly all actives have a fitted effect of over 55% in size
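Aggregation was driven by heparin (20 uM final) acting on recombinant tau […] bearing P301L in 100 mM sodium acetate pH 7; fibrils were detected with Thioflavin T.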
The depositor's hits bear a star; ? = inconclusive; nt = not tested or not shown; [ ] = dose if it differs, or a comment. Hits are enriched below; roughly 7.3% of the tested compounds scored in any of these assays. The call rests on the fitted dose curve; in most records, active means well fitted curve in the direction sought with a large enough effect; inconclusive means small, poorly fitted or top-dose-only effect, or another doubt; inactive means no such curve, though single readings can be large; an effect the other way counts as inactive or inconclusive. On the % scale 0 is the no-effect control and ±100 the full control effect; potency means the concentration at half of the fitted maximal effect.

SMILES	RORgamma inh	VP16 counter	Tau fluor counter	Tau fibril FP	Tau fibril ThT
CCc1ccccc1NC(=O)Cn1nnc(-c2nc(-c3ccncc3)no2)c1N	nt	nt	-5%	-11%	0%
Cc1cc(C)cc(-n2c(SCC(=O)NC3CCCCC3)nc3c([nH]c4ccccc43)c2=O)c1	nt	nt	-1%	0%	-2%
COC(=O)c1ccccc1NC(=S)NC(=O)COc1ccccc1Cl	10µM*	?	-23%	-16%	-9%
c1ccc2c(c1)CCN(c1nc(CN3CCOCC3)nc3sc4c(c13)CCCC4)C2	11µM*	?	-3%	-5%	?
O=C(CSc1ncc(-c2ccccc2)[nH]1)Nc1cccc(Br)c1	nt	nt	16µM*[quencher]	?	?
O=C(Cc1ccccc1)N/N=C/c1ccc([N+](=O)[O-])s1	?	?	3%	-1%	0%
COc1cc2c(cc1NC(=S)NC(=O)/C=C/c1ccco1)oc1ccccc12	3.2µM*	5µM*	-5%	-8%	?
CC(C)Cn1c(/C=C/c2ccccc2)nc2ccccc21	11µM*	11µM*	-10%	-1%	-18%
COc1ccc(C2=NN(C(=O)CSc3nc4ccccc4s3)C(c3ccc(F)cc3)C2)cc1 (centres undefined)	-5%	-2%	-12%	-9%	-4%
COc1cc([N+](=O)[O-])cc(/C=N/NC(=O)CC#N)c1O	-27%	4%	-15%	?	?
O=C(C1CCN(S(=O)(=O)c2cccc3nonc23)CC1)N1CCN(c2ccc(F)cc2)CC1	nt	nt	-20%	?	-15%
Cc1cc(-c2c(C)[nH]n(-c3ccc(Cl)cc3)c2=O)n[nH]1	0.11µM*	0.63µM*	-11%	7%	-13%
Cc1ccc(S(=O)(=O)NNC(=S)Nc2cccc(C)c2C)cc1	5µM*	?	-9%	6%	-15%
COc1ccc(-n2c(-c3ccc(Cl)cc3Cl)n[nH]c2=S)c(OC)c1	4µM*	6.3µM*	nt	nt	nt
O=C(/C=C/c1ccc(F)cc1)NC(=S)Nc1ccccc1C(=O)NC1CCCCC1	?	13µM*	-3%	-2%	3%
COc1cc(SC)ccc1C(=O)Nc1cccc(C)n1	-36%	0%	-8%	-2%	?
CC(=O)N1CCN(c2ccc(Nc3ncnc4c3oc3ccccc34)cc2)CC1	-22%	?	?	3%	4.5µM*
O=C(OC[C@@H]1O[C@@](O)(COC(=O)c2cccnc2)[C@H](OC(=O)c2cccnc2)[C@H]1OC(=O)c1cccnc1)c1cccnc1	1%	6%	-8%	?	?
Cc1ccc(C(=O)Nc2ccc3ccccc3c2)cc1	6.3µM*	11µM*	nt	nt	nt
CC(=O)Oc1c(C)cc(OCC(O)CNC(C)C)c(C)c1C (centres undefined)	1%	-4%	-19%	-1%	-16%
CC1S/C(=N/N=C/c2ccco2)NC1=O (centres undefined)	11µM*	?	-6%	-1%	-14%
CC(NC(=O)c1cccs1)C(c1cccs1)N1CCOCC1 (centres undefined)	-3%	0%	-1%	2%	0%
Cc1ccoc1C(=O)Nc1ccc(CC(=O)O)cc1	0.5µM*	?	-6%	3%	-8%
Cc1ccc(/C=C/C(=O)Nc2nc3ccccc3[nH]2)cc1	5.6µM*	?	0%	?	12%
O=C(CSc1nc2ccccc2[nH]1)Nc1nc(-c2cccc(Br)c2)cs1	14%	-8%	?	14µM*	-11%
SMILES	RORgamma inh	VP16 counter	Tau fluor counter	Tau fibril FP	Tau fibril ThT
Cc1csc(NC(=O)c2cn3ccccc3n2)n1	5µM*	7.9µM*	1%	0%	2%
Cc1ccc(C)c(Oc2ncnc(N)c2[N+](=O)[O-])c1	16%	4%	-2%	-2%	-4%
Cc1cc(C(=O)Nc2nc3c(C)cccc3s2)c(C)o1	?	?	-15%	-16%	-24%
CC(=O)N(OCc1ccccc1)[C@@H]1c2cc(C#N)ccc2OC(C)(C)[C@H]1O	-23%	1%	-12%	2%	0%
O=C(O)c1ccc(NC(=O)[C@H](Cc2ccc(O)cc2)NC(=O)c2ccccc2)cc1	1%	6%	nt	nt	nt
COc1ccc(C2CC(c3ccccc3)n3nnnc3N2)cc1 (centres undefined)	0%	-4%	-6%	-5%	-11%
Cc1cc2ncn(CCOc3ccccc3)c2cc1C	13µM*	-30%	-11%	3%	-10%
Cc1cccc(NC(=O)c2c(NC(=O)c3ccccc3)sc3c2CCCC3)c1	nt	nt	?	?	10µM*
C=CCOc1c(Br)cc(/C=N/n2c(CC)n[nH]c2=S)cc1Br	7.9µM*	7.9µM*	-12%	6%	-24%
O=C(Nc1cccc(C(F)(F)F)c1)c1cccc(C(=O)Nc2cccc(C(F)(F)F)c2)c1	nt	nt	-13%	?	12%
CC1(C)CC(=O)C(=CN2CCN(C(=O)c3ccco3)CC2)C(=O)C1	6%	-4%	-19%	?	?
Cc1ccccc1C(=O)Nc1nnc(-c2ccncc2)o1	2.8µM*	5µM*	0%	-3%	-3%
Cc1ccc(OCC(=O)c2ccc(Cl)s2)c([N+](=O)[O-])n1	?	20µM*	?	?	14µM*
CCOC(=O)/C(=N/Nc1ccccc1)c1csc(Nc2ccccc2)n1	-41%	-21%	7.1µM*[quencher]	?	?
COc1ccccc1N1CCN(C(=O)c2ccc(Cl)c(S(=O)(=O)N3CCOCC3)c2)CC1	-15%	2%	nt	nt	nt
CCOC(=O)C1(Cc2ccc(Cl)cc2)CCN(Cc2nccn2CC)CC1	3.2µM*	13µM*	-3%	0%	-11%
C=CCNC(=S)N/N=C/c1ccc(-c2cccc([N+](=O)[O-])c2)o1	0.5µM*	2.5µM*	1%	4%	3%
CCn1cc2nc(SCc3cccc(C(F)(F)F)c3)n(Cc3ccc(OC)cc3)c(=O)c2n1	nt	nt	-10%	4%	-5%
S=C(NCCCc1ccccc1)NCc1ccccc1	6.3µM*	11µM*	nt	nt	nt
Cc1ccccc1OCC(=O)NCC(=O)N/N=C/c1ccc(Br)o1	-9%	-3%	7%	2%	-6%
CCOc1ccc(NC(=O)Cn2c(=O)n(Cc3ccco3)c(=O)c3ccc(C(=O)NC4CCCC4)cc32)cc1	nt	nt	?	16µM*	2%
CC(C)(C)c1ccccc1OCCCCCn1ccnc1	18µM*	?	2%	7%	-11%
COc1ccc(/C=N/NC(=O)c2cccnc2)cc1CN1CCCc2ccccc21	10µM*	-29%	13µM*[quencher]	8%	?
COc1ccccc1C(=O)NNC(=O)c1cccc(F)c1	10µM*	10µM*	-4%	4%	4%
